SW480 rerep = induces DNA re-replication in SW480 colon adenocarcinoma cells. SW480 DNA re-replication, Hoechst DNA content imaging, 48 h. Potency, µM (series often up to 46.1 µM), without a hit: at the top dose re-replication activation, hits mostly activators. 340,000 tested, 1.8% active. AID 624297; further: potency means the concentration at half of the fitted maximal effect; % of control where 0% means no effect; nearly all actives have a fitted effect of over 55% in size
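Image-based DNA-content assay: after two days of treatment, nuclei were labelled with the DNA dye Hoechst and imaged, and hits were compounds raising the count of nuclei showing high fluorescence intensity.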
DT40 TDP1 CPT = DT40-hTDP1 cell growth loss with CPT. chicken DT40 Tdp1-/-;hTDP1 cells + 20 nM CPT, ATP luminescence, 48 h. Potency, µM (titrated, usually from 46.2 µM), for the others: at the top dose activity change, negative = growth inhibition, hits mostly inhibitors. 420,000 tested, 12% active. AID 686979; further: potency means the concentration at half of the fitted maximal effect; on the % scale 0 is the no-effect control and ±100 the full control effect; nearly all actives have a fitted effect of over 55% in size
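Chicken DT40 Tdp1-/- cells complemented with human TDP1, 400 cells/well, exposed to compounds plus 20 nM camptothecin for at least 48 h at 37 C; viability read as ATP content by CellTiter-Glo luminescence.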
DT40 TDP1 no CPT = qHTS for Inhibitors of human tyrosyl-DNA phosphodiesterase 1 (TDP1): qHTS in cells in absence of CPT; Potency, µM (top dose mostly 46.2 µM), without a hit: at the highest dose activity change, negative = growth inhibition, usual class: inhibitors; DT40 Tdp1-/- hTDP1 cells, no CPT, ATP luminescence, 48 h; 420,000 tested, 15% active; AID 686978, 2013; further: potency means the concentration at half of the fitted maximal effect; on the % scale 0 is the no-effect control and ±100 the full control effect; nearly all actives have a fitted effect of over 55% in size
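Compound effects on proliferation are scored in DT40 Tdp1-/-;hTDP1 cells in the absence of CPT. ATP levels (CellTiter-Glo luminescence) are recorded after a ≥48 hr, 37 °C incubation.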
MCF10A rereplic = DNA re-replication induction in MCF 10a cells; Potency, µM (top dose mostly 46.1 µM), inactives show at the top dose activity, positive = re-replication, usual class: activators; 350,000 tested, 2.9% active; MCF 10A DNA re-replication, Hoechst nuclear intensity, 48 h; further: potency means the concentration at half of the fitted maximal effect; % of control where 0% means no effect; nearly all actives have a fitted effect of over 50% in size
IL-1B inflam inh = inflammasome signaling inhibition, IL-1 beta readout; THP-1 LPS/ATP IL-1B secretion, AlphaLISA, 16 h; active compounds read low; 360,000 tested, 4.7% active; activity change, % at 57.5 µM; AID 743279; in the data active means activity change below about -50%; inconclusive means mostly about -30% to -49%; further: on the % scale 0 is the no-effect control and ±100 the full control effect
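Secreted IL-1B measured by AlphaLISA bead assay after 16 h compound exposure of THP-1 cells; compounds (final up to 57.5 uM) added 1 h before LPS (250 ng/mL) and ATP (1.25 mM) stimulation; lower signal means less secretion.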
BCR signal inh = inhibitors of chronic active B-cell receptor signaling; ABC-DLBCL IkBa-CBG/CBR reporter, luminescence ratio, 4 h; Potency, µM (series often up to 46.1 µM), for inactives: top-dose activity change, negative = inhibition, hits mostly inhibitors; 340,000 tested, 0.05% active; active means well fitted inhibition curve with a large enough effect in the signal ratio, with a control signal flat, not every such curve was filed as active; inconclusive means small, poorly fitted or top-dose-only effect, or effect the other way, or a change in a side signal; the % refers to the signal ratio;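 further: potency means the concentration at half of the fitted maximal effect; plate controls were basal doxycycline-induced cells for no effect and cells given 10 µM MG132 for full effect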
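Doxycycline induced both beetle luciferases in TMD8 lymphoma cells; IKK-driven degradation limits the IkappaBalpha-fused green signal, while red luminescence normalises for cell number and nonspecific effects. Compounds tested up to 46 uM, 4 hrs.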
* hit, by the source's call; i = inactive; ? = inconclusive; . = no result given; [ ] = dose if it differs, or a comment. Only some compounds are listed: those with a hit (about 19% of all), similar ones and a draw of the others. Unless noted, the call rests on the fitted dose curve; in most records, active means well fitted curve in the direction sought with a large enough effect; inconclusive means small, poorly fitted or top-dose-only effect, or another doubt; inactive means no such curve, though single readings can be large; an effect the other way counts as inactive or inconclusive.

SMILES	SW480 rerep	DT40 TDP1 CPT	DT40 TDP1 no CPT	MCF10A rereplic	IL-1B inflam inh	BCR signal inh
COc1ccc(N2C(=O)CC(Sc3nc(C)c4c(n3)CCCC4)C2=O)cc1 (configuration not stated)	-1%[9.22 µM]	18µM*	23µM*	?	52	1%
C=C[C@@H]1c2cc(C)ccc2N(S(=O)(=O)c2ccc(C)cc2)[C@H](c2ccccc2C(F)(F)F)C1(C#N)C#N	15%	8.2µM*	?	2%	24	1%
NC(=S)NN=Cc1nccc2c(N)cccc12	.	1.8µM*	1.2µM*	.	120	.
COc1ccc(NC(=O)CN(C)C(=O)c2cn(-c3ccccc3)nc2-c2cccs2)cc1	0%	?	16µM*	23%	-16	8%
C=CCN1C(=O)C(CC(=O)O)SC1=Nc1ccc(C)cc1 (configuration not stated)	-19%	0%	14%	2.6µM*	15	6%
Cc1nnc(SCC(=O)Nc2cc(-c3cc(C)c(C)cc3C)nn2-c2ccccc2)s1	?	21µM*	12µM*	3%	-11	?
CC(=O)Nc1nonc1-c1nnc(SCc2cccc(Br)c2)n1C	.	16µM*	18µM*	.	.	.
O=C(O)CSc1cc(NS(=O)(=O)c2ccc(Br)cc2)c2ccccc2c1O	?	2.9µM*	5.2µM*	?	-51*	?
COCCCNC(=O)CN(c1cc(OC)ccc1OC)S(=O)(=O)c1ccccc1	-3%[9.22 µM]	0%	-9%	3%	7	-2%
O=S(=O)(NCc1ccc(F)cc1)c1ccc(-n2cnnn2)cc1	?	?	?	15%	-1	8%
O=C(Nc1cccc(Cl)c1Cl)c1cc2nc(-c3ccc4c(c3)OCO4)cc(C(F)(F)F)n2n1	.	4%	6%	.	.	.
COC(=O)c1ccc(NC(=O)c2nc(SCc3ccccc3F)ncc2Cl)cc1	.	?	18µM*	.	.	.
O=C(Nc1cccnc1Cl)C1=NN(c2ccccc2)C(=O)CC1	?	?	1%	1%	-12	?
OCCCNc1c2ccccc2nc2ccccc12	?	12µM*	9.2µM*	-5%	-104*	?
O=C(NCc1ccc2c(c1)CCN2C(=O)c1ccncc1)c1ccccc1Cl	.	-26%	?	.	.	-3%
Cc1c(C(=O)N(Cc2ccccc2)C2CCS(=O)(=O)C2)oc2ccccc12 (configuration not stated)	2%	?	21µM*	3%	-27	?
COc1ccc(/C=C\c2onc(C)c2S(=O)(=O)N2CCC(C(=O)Nc3ccc(Cl)cc3)CC2)cc1	.	-12%	?	.	.	.
CN(C)C(=O)c1ccc(/C=C/c2ccnc3ccccc23)cc1	.	?	16µM*	.	.	.
Cc1cc(C)c(C(=O)N2CCC(N3CCC(C(=O)NC(C)C)CC3)CC2)o1	20%	0%	5%	7%	2	0%
N#CC(=Cc1ccnc2ccccc12)c1ccccc1	.	?	21µM*	.	-26	.
Cn1nc(C(=O)NC2CCCN(Cc3ccccc3F)C2)c2ccccc2c1=O (configuration not stated)	-22%	?	?	6%	i	?
Cc1cc(C)n2nc(C(=O)OCCOc3cccc(Br)c3)nc2n1	1%	?	-19%	-1%	-6	5%
CC1=C(C(=O)N2CCCCCC2)CC(CC(=O)NC2CCCC2)C(=O)N1CCC1=CCCCC1 (configuration not stated)	.	?	-24%	.	-13	.
Cc1ccc(-c2cc(C(=O)N/N=C/c3c(C)nn(-c4ccccc4)c3C)n[nH]2)s1	1.3µM*	0.65µM*	0.82µM*	?	-4	?
O=C(NC1CCCC1)c1ccc2c(c1)N(Cc1ccccc1Cl)C(=O)c1ccccc1S2	.	-24%	?	.	.	12%
SMILES	SW480 rerep	DT40 TDP1 CPT	DT40 TDP1 no CPT	MCF10A rereplic	IL-1B inflam inh	BCR signal inh
COc1ccc(NC(=O)c2ccco2)cc1NC(=O)C(C)(C)Oc1ccc(Cl)cc1	.	18µM*	?	.	.	.
CC(C)C1C(=O)N(Cc2cn(Cc3ccco3)nn2)CCS(=O)(=O)N1Cc1ccc(-c2ccc(F)nc2)cc1 (configuration not stated)	.	-8%	-20%	.	1	.
C[C@@H]1C=C(C(=O)N2CCN(Cc3ccccc3)CC2)O[C@H](OCc2ccc(CO)cc2)C1	34%	-20%	-4%	-8%	-11	-11%
Cc1ccc(OCCNC(=O)CCNC(=O)c2ccc(Cl)cc2)cc1	-8%	-10%	-20%	1%	-11	?
CN(C)CCNC(=O)c1ccc2c(c1)N(Cc1ccc(F)cc1)CCS2	7%	26µM*	16µM*	22%	-7	-12%
COc1ccc(NC(=O)c2cc(-c3ccc(C)c(C)c3O)n[nH]2)cc1Cl	?	?	?	18µM*	26	0%
O=[N+]([O-])c1cccc2ccc(/C=C/c3cccc(Br)c3)nc12	-1%	-7%	?	20%	7	?
COc1ccc2c(c1)c1c(c(=O)n(CCc3ccccc3)c(=O)n1Cc1cccc(F)c1)n2C	.	-3%	-3%	.	.	.
COCCCNC(=O)CSC1=Nc2ccccc2C2=NC(CCC(=O)NCc3ccccc3OC)C(=O)N12 (configuration not stated)	.	16µM*	18µM*	.	.	14%
CCSc1nnc2ccc(-c3ccc(C)cc3)nn12	-35%	-15%	?	5%	-5	-29%
Cc1cccc(Nc2nc(N)c([N+](=O)[O-])c(N3CCCC(C)C3)n2)c1 (configuration not stated)	?	13µM*	10µM*	?	-103*	17%
COc1ccc2oc(C(=O)OCC(=O)NCc3ccc(OC)c(OC)c3)c(C)c2c1	-73%	?	?	?	28	-2%
COc1ccc(NC(=O)Cc2ccsc2)cc1S(=O)(=O)N1CCOCC1	-8%	-8%	-16%	-9%	-9	-1%
Cc1ccc(C2NC(=O)c3n[nH]c(-c4cccs4)c32)cc1 (configuration not stated)	.	?	18µM*	.	.	.
Cc1ccc(CN(C)C(=O)c2cccc(S(=O)(=O)N3CCCC3)c2)cc1	-11%	?	?	8%	2	0%
COc1cccc(CNC(=O)CCCCCNC(=O)N2CCn3c2nc2ccccc23)c1	-12%	16µM*	-28%	-1%	10	-4%
COc1ccc(CCNC(=O)CSC2=Nc3ccccc3C3=NC(CCC(=O)NCc4ccccc4)C(=O)N23)cc1OC (configuration not stated)	.	-23%	2%	.	.	0%
COc1ccc2cc(CNCc3nonc3C)c(N3CCCC(CO)C3)nc2c1 (configuration not stated)	.	15%[9.04 µM]	-13%	.	.	.
CC(C)Cn1c(N)c(C(=O)NCC2CCCO2)c2nc3ccccc3nc21 (configuration not stated)	?	?	26µM*	2.1µM*	-80*	?
COc1cc(C)ccc1OCCSc1nc2ccc(NC(=O)c3ccc(F)cc3)cc2s1	.	?	8.2µM*	.	.	.

Screening results as filed in PubChem.
